Assay results as given in PubChem BioAssay.
Calls of active or inactive are those of the source.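 The calls were made as follows: active = fluorescence ratio normalized to control raised more than 50% in primary screen plus both repeat runs; inactive = the rest.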

test system: TRPC4 beta (transient receptor potential cation channel C4), mouse; assay: activators of mouse TRPC4 channel, confirmation, cell-based, Fluo4 calcium, HEK293 TRPC4beta/mu-opioid, duplicates, 10 µM (AID 2426); settings: Fluo4 calcium fluorescence, at 10 µM

outcome, inactive:
CC(C)C(NC(=O)c1ccc(C(C)(C)C)cc1)C(=O)NCC(c1ccccc1)N(C)C (centres undefined)
CN(C)CCCN(C(=O)c1ccc(S(=O)(=O)N2CCCC2)cc1)c1nc2c(F)cc(F)cc2s1
CCC1CCCCN1CCN1C(=O)C2C(C(=O)Nc3ccc(OC)cc3)C3C=CC2(O3)C1C(=O)NC1CCCCC1 (centres undefined)
Cc1cc(Nc2ccc(C)c(C)c2)c2ccccc2n1
CCCc1nc2ccccc2n1Cc1ccccc1OC
CCCCOc1ccc(Nc2cc(Cl)ccc2C(=O)O)cn1
N#Cc1c(N)sc2c1CCCCCC2
Cc1cc(OCc2cc(C(=O)NCCN3CCCCC3CO)no2)cc(C)c1Cl (centres undefined)
Cc1cccc(C)c1-n1cccc1/C=C1\SC(=S)N(c2cccc(C(=O)O)c2)C1=O
Clc1ccc(COc2ccccc2CNCc2cccnc2)cc1
C=CCOc1ccc(C2CC(C)=NN2c2ccccc2)cc1 (centres undefined)
CCCCN=C(Nc1ccc(Cl)cc1)c1cccnc1
OCc1ccccc1CNCc1ccccc1
Cc1ccc(Nc2cc(C)nc3ccc(C)cc23)cc1
C=CCSc1nnc2n(-c3ccccc3OC)c(=O)c3c4c(sc3n12)CCC4
Cc1ccc(NC(=O)CN2CCc3ccccc3C2)cc1F
c1ccc(CN2CCN(Cc3c[nH]c4ccccc34)CC2)cc1
OCCNc1nc2ccccc2n1CCN1CCCCC1
COc1ccc(NC(=O)c2c[nH]n3c(=O)cc(C4CCN(C(=O)OC(C)(C)C)CC4)nc23)cc1Cl
